For 38 compounds, growth results are on record in PubChem BioAssay (NCI).

About 83,000 compounds went through this panel and 20% of them were active in at least one assay; those are over-represented in the sample as a whole.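 In brief: 96-well plates, 48 h treatment, single concentration, percent growth endpoint.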 Activity calls are given as the source filed them. The calls were made as follows: active = growth percent below 10; inactive = the rest.

For the first assay, the system named is UACC-257 melanoma. Put plainly: NCI-60 one-dose screen, 48 h (100 = growth as untreated, 0 = no growth, -100 = all killed). To be noted: 10 µM unless noted.
`C=C1C(=O)O[C@H]2[C@H]1CC/C(COC(=O)C(=O)c1cn(Cc3ccccc3)c3ccccc13)=C\CC[C@@]1(C)O[C@@H]21`: the growth was -65.4% (active).

On to `O=C1C2C(C(=O)[N]1[Hg][c]1cccs1)C1(Cl)C(Cl)=C(Cl)C2(Cl)C1(Cl)Cl` (configuration not stated), for which the growth is -50.8% (active).

As for `O=C1CN=C(c2ccc(Cl)cc2)c2sccc2N1`, the growth was 119% (inactive).

Regarding `O=C1NC(=O)C(=Cc2cccn2CCCCCn2c3ccccc3c(=O)c3ccccc32)C(=O)N1`, the growth is 104% (inactive).

On to `Nc1c(F)cc(-c2nc3cc(F)ccc3[se]2)cc1Br`, for which the growth was 85.4% (inactive).

For the compound `O=[N+]([O-])CC(c1ccccc1Cl)c1c(-c2ccccc2)[nH]c2ccccc12` (configuration not stated), the growth was 48.9% (inactive).

As to `CC(CO)NC1CCCCC1` (configuration not stated), the growth is 104% (inactive).

In the case of `OCCNC(Cc1ccccc1)c1ccc2c(c1)OCO2` (configuration not stated), the growth was 90.1% (inactive).

Consider `Clc1cccc(N2COOC3(OOC2)C2CC4CC(C2)CC3C4)c1`, for which the growth is 98% (inactive).

The test system of another assay is M14 melanoma. The description is as above. To be noted: 10 µM unless noted.
On to `CCCC[C@H](NC(=O)[C@H]1CCCCN1C)C(=O)N(C)[C@H](C[C@@H](OC(C)=O)c1nc(C(=O)N[C@@H](Cc2ccccc2)C[C@H](C)C(=O)OCC)cs1)C(C)C`, for which the growth was 1.33% (active).

With `O=C([O][Hg][CH2]C1OCCOC1[CH2][Hg][O]C(=O)c1ccccc1)c1ccccc1` (configuration not stated), the growth is 73.3% (inactive).

Consider `Cn1cc(-c2csc(-c3cn(CCN4CCOCC4)c4ccccc34)n2)c2cccnc21`, for which the growth is 39% (inactive).

In the case of `O=C(O)c1c(Cl)n(Cc2ccc(O)cc2)c2ccc(O)cc12`, the growth was 98% (inactive).

For the compound `CCCCCCCCCCCCCCCCCCOc1ccccc1COP(=O)(O)OOCC[N+](C)(C)C`, the growth was -29.1% (active).

As for `CC(C)(C)N1CC1C#N` (configuration not stated), the growth was 110% (inactive).

For `COC(=O)[C@@H](C)C[C@H](Cc1ccc2ccccc2c1)NC(=O)c1csc([C@@H](C[C@H](C(C)C)N(C)C(=O)[C@@H](NC(=O)[C@H]2CCCCN2C)C(C)C)OC(C)=O)n1`, the growth was 24.6% (inactive).

With `CCCCC1(CCC)C(=O)NC(=S)NC1=O`, the growth was 106% (inactive).

`Nc1ccc(Cl)cc1`: the growth was 99.5% (inactive).

Consider `COc1ccc([As]=[As]c2ccc(OC)c(NCS(=O)(=O)O)c2)cc1NCS(=O)(=O)O` (configuration not stated), for which the growth was 19.2% (inactive).

For the compound `CC1(C)C(C(=O)c2cn(CCCCF)c3ccccc23)C1(C)C`, the growth was 95% (inactive).

As to `O=[N+]([O-])c1ccc([Se]C2CCCCC2Cl)c([N+](=O)[O-])c1` (configuration not stated), the growth is 40.2% (inactive).

Consider `COP(=O)(OC)C(O)c1ccc(Cl)cc1` (configuration not stated), for which the growth was 96.4% (inactive).

Take `Cc1cnc(/C=C/C(=O)O)cc1-c1cc2c(cc1C)C(C)(C)CCC2(C)C`: the growth is 77.1% (inactive).

On to `COC(=O)[C@H](C[C@H](Cc1ccccc1)NC(=O)c1csc([C@@H](C[C@H](C(C)C)N(C)C(=O)[C@@H](NC(=O)[C@H]2CCCCN2C)C(C)C)OC(C)=O)n1)NC(=O)OCc1ccccc1`, for which the growth was -48.4% [8.5 µM] (active).

Turning to `Cc1ccc2c(C(C[N+](=O)[O-])c3cccs3)c(-c3ccccc3)[nH]c2c1` (configuration not stated), the growth is 19.4% (inactive).

In the case of `CCOC(=O)[C@@H](C)C[C@H](Cc1ccccc1)NC(=O)c1csc([C@@H](C[C@H](C(C)C)N(C)C(=O)[C@@H](NC(=O)[C@H]2CCCCN2C)C(C)(C)C)OC(C)=O)n1`, the growth was -14.6% (active).

For the compound `NC(=O)C(Br)c1ccccc1` (configuration not stated), the growth is 73.3% (inactive).

`CC(=O)O[C@H](C[C@H](C(C)C)N(C)C(=O)[C@@H](NC(=O)[C@H]1CCCCN1C)C(C)C)c1nc(C(=O)N[C@@H](Cc2ccccc2)C[C@H](C)C(=O)O)c(CCOCc2ccccc2)s1`: the growth is -29.4% (active).

Regarding `O=NN1CCCc2cccc(O)c21`, the growth was 22.2% (inactive).

As for `C#C[C@]1(OC(=O)CCCCCC)CC[C@H]2[C@@H]3CCC4=CC(=O)CC[C@@H]4[C@H]3CC[C@@]21C`, the growth is 25.6% (inactive).

Turning to `CC(=O)OC1C(OC/C2=C/C3[C@@H](C(C)C)CC=C(C)[C@@H]3CC(OC(=O)/C=C/c3cn(C)cn3)[C@]3(C)C=C[C@@]2(O)O3)OCC(O)C1O` (some centres not stated), the growth was -35.7% (active).

`COC1CC2c3ccccc3C1C(C)=[N+]2C` (configuration not stated): the growth was 103% (inactive).

As to `NC(=O)CNc1ccc([As]=[As]c2ccc(NCC(N)=O)cc2)cc1` (configuration not stated), the growth is 57.7% (inactive).

For `CCCCCN(CCCCC)CC(O)c1cc(Cl)ccc1OC` (configuration not stated), the growth is 23.1% (inactive).

For `ClC1=C(Cl)C(Cl)(C2(Cl)C(Cl)=C(Cl)C(Cl)=C2Cl)C(Cl)=C1Cl`, the growth was -57.6% (active).

As to `CCOC(=O)[C@@H](C)C[C@H](Cc1ccccc1)NC(=O)c1nc([C@@H](C[C@H](C(C)C)N(C)C(=O)[C@@H](NC(=O)[C@H]2CCCCN2C)C(C)C)OC(C)=O)sc1CCOCc1ccccc1`, the growth is -57.1% (active).

In the case of `COC(=O)N[C@H]1CCc2c(Br)c(OC)c(OC)c(OC)c2-c2ccc(SC)c(=O)cc21`, the growth was 2.58% (active).

Regarding `O=C(CC1(O)C(=O)Nc2ccc(Br)cc21)c1ccc(C(=O)NCC2CCC3(CC2)OOC2(CCCCC2)OO3)cc1` (configuration not stated), the growth was 61.6% (inactive).

On to `C=C1C(=O)O[C@H]2[C@H]1CC/C(COC(=O)C(=O)c1cn(Cc3ccccc3)c3ccccc13)=C\CC[C@@]1(C)O[C@@H]21`, for which the growth is -66% (active).

Turning to `O=C1C2C(C(=O)[N]1[Hg][c]1cccs1)C1(Cl)C(Cl)=C(Cl)C2(Cl)C1(Cl)Cl` (configuration not stated), the growth is -57.9% (active).

Regarding `O=C1CN=C(c2ccc(Cl)cc2)c2sccc2N1`, the growth is 110% (inactive).

As to `O=C1NC(=O)C(=Cc2cccn2CCCCCn2c3ccccc3c(=O)c3ccccc32)C(=O)N1`, the growth is 102% (inactive).

For `Nc1c(F)cc(-c2nc3cc(F)ccc3[se]2)cc1Br`, the growth is 88% (inactive).

As for `O=[N+]([O-])CC(c1ccccc1Cl)c1c(-c2ccccc2)[nH]c2ccccc12` (configuration not stated), the growth was 21.3% (inactive).

Turning to `CC(CO)NC1CCCCC1` (configuration not stated), the growth is 102% (inactive).

Turning to `OCCNC(Cc1ccccc1)c1ccc2c(c1)OCO2` (configuration not stated), the growth is 88.5% (inactive).

`Clc1cccc(N2COOC3(OOC2)C2CC4CC(C2)CC3C4)c1`: the growth is 93.8% (inactive).
